Compound activity deposited in PubChem BioAssay by several laboratories.
Peg3 prom inh: Peg3 promoter activity inhibition. HeLa PEG-Prom luciferase reporter, luminescence, overnight. inhibition, % at 20 µM. 360,000 tested, 1.7% active. AID 588405;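 active = inhibition of at least 50% at 20 µM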
Shn3 3UTR inh: Schnurri-3 reporter inhibition in Clone20 osteoblasts; inhibition, % at 12.5 µM; AID 588674; Clone20 osteoblast Shn3 3'UTR firefly luciferase, 24 h; 360,000 tested, 0.52% active;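 active = mean inhibition of at least 75% with every replicate also reaching 75%; inconclusive = mean inhibition at least 75% but some replicate below; inactive = mean inhibition below 75%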
EBV LMP1 NFkB: reduces LMP1-driven NF-kappaB luciferase signal. LMP1-induced NF-kappaB luciferase reporter cells, luminescence. inhibition, % at 12.5 µM. 350,000 tested, 0.69% active. AID 504558; in the data active = inhibition above about 41%; inconclusive = no clear call, values can overlap the other calls
TROY signal inh: TROY signaling inhibition. Q293 LMP1-TROYcd NF-kB luciferase reporter, 4 h. inhibition, % at 10 µM. 360,000 tested, 0.98% active. AID 1347056;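 active = compounds whose plate-normalised and pattern-corrected inhibition of the luciferase reporter signal at the single screening dose is 50% or more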
MITF TRPM1 inh: MITF TRPM1 promoter inhibition in SK-MEL-5 cells. SK-MEL-5 TRPM1 promoter luciferase, 24 h. inhibition, % at 12.5 µM. 330,000 tested, 0.83% active;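 active = mean inhibition across replicates of 60% or more, whatever share of single replicates reaches that level; inconclusive = some that reach 60%, reason not given; inactive = mean inhibition across replicates below 60%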
TWEAK Fn14 block: inhibitors of TWEAK-Fn14 interaction signaling; TWEAK-stimulated Fn14 reporter cells, luciferase luminescence, 8 h; inhibition, % at 10 µM; 360,000 tested, 2% active; in the data active = inhibition above about 50%
A number is an active result; - = inactive; ? = inconclusive; . = not tested or not shown; ! = a repeat was not active. An excerpt weighted towards active compounds, which were near 4.1% of everything screened.

SMILES	Peg3 prom inh	Shn3 3UTR inh	EBV LMP1 NFkB	TROY signal inh	MITF TRPM1 inh	TWEAK Fn14 block
COc1ccc(-c2ccc3oc(-c4ccc(OC)cc4)c(C#CCO)c3c2)cc1	-	-	-	-	-	53
CC(=O)Nc1ccc(NC(=O)C(F)(F)F)cc1	-	-	-	-	-	-
COc1ccc(C(=O)/C=C/C(=O)N(Cc2ccc(F)cc2)C(C(=O)NC2CCCCC2)c2ccncc2)c(O)c1 (centres undefined)	-	-	-	-	-	-
O=S(=O)(Nc1ccc(O)c2ccccc12)c1ccc(F)cc1	-	-	-	-	-	-
CC(C)C[C@H]1CNC(=S)N1CC1CCCN1C[C@H](CC(C)C)N1C[C@H](Cc2ccc(O)cc2)N(CC2CCCCC2)C1=S (some centres undefined)	78	-	-	-	-	-
CSc1ccccc1NC(=O)c1cc(-c2cccnc2)nc2ccc(Br)cc12	-	-	-	-	-	-
CN(C)CCC(c1ccccc1)c1ccccn1 (centres undefined)	-	-	56.4!	-	-	-
CN(C)Cc1c(C(=O)N/N=C/c2cccc(OCc3ccc(F)cc3)c2)nnn1-c1nonc1N	-	-	-	-	-	-
CCc1ccc([C@@H]2CC=C(C(=O)O)[C@H](c3ccc(C(C)(C)C)cc3)N2S(=O)(=O)c2ccc(C)cc2)cc1	-	-	-	84	-	84
O=C(Nc1ccccc1C(=O)N1CCCCC1)c1cccc(S(=O)(=O)N2CCOCC2)c1	-	-	-	.	-	60
CCN(CC)c1ccc(C(=O)OCC(=O)Nc2cc(C)on2)cc1	-	-	-	-	-	-
CCc1ccc(S(=O)(=O)N(C(=O)c2ccncc2)c2ccc(OC(=O)c3ccncc3)cc2)cc1	-	-	-	54	-	-
CN(CC(=O)Nc1cccc(F)c1)C(=O)C1(c2ccccc2)CC1	-	-	-	-	-	-
COC(=O)c1[nH]c2ccccc2c1Sc1ccccc1	-	-	-	-	-	-
Cc1[nH]n(-c2ccc(Cl)cc2)c(=O)c1C=NC12CN3CN(CN(C3)C1)C2	-	-	-	-	-	-
Cc1cc([N+](=O)[O-])ccc1NC(=O)CCC(=O)N1CCCC1	-	-	-	-	-	-
COc1ccc(O)c(/C=N/NC(=O)c2ccc(CSc3nc(C)cc(C)n3)cc2)c1	-	88	-	-	.	-
C=CCN=c1scc(-c2ccc3c(c2)NC(=O)CO3)n1/N=C(\C)c1ccccn1	-	-	-	-	-	66
CC(C)Cn1c(SCC(=O)N2CCOCC2)nc2ccccc2c1=O	-	-	-	-	-	-
Oc1ccccc1-c1nc2c3ccccc3c3ccccc3c2[nH]1	-	-	-	-	-	-
O=C1c2cccnc2-c2ncccc21	-	-	-	-	-	-
Cc1cc(C)n(-c2ccc(C(=O)Nc3ccc(C)c(S(=O)(=O)N4CCOCC4)c3)cc2)n1	-	-	-	64.2	69.4	64.5
CC(=O)c1ccc(OCCCC(=O)NCCc2ccccc2)cc1	-	-	-	-	-	-
CC1(C)Cc2c(c(N3CCOCC3)nc3snc(Br)c23)CO1	92	-	-	-	-	-
O=C(Nc1ccc2c(c1)OCO2)c1ccc(Br)c(S(=O)(=O)N2CCCC2)c1	-	-	-	-	-	-
SMILES	Peg3 prom inh	Shn3 3UTR inh	EBV LMP1 NFkB	TROY signal inh	MITF TRPM1 inh	TWEAK Fn14 block
O=C(CN1C(=O)NC2(CCCCCC2)C1=O)c1ccc(Cl)cc1	-	-	-	-	-	-
COc1ccc(CC(=O)NC(C)c2nnc(SCC(=O)Nc3cc(C)ccc3OC)n2C)cc1 (centres undefined)	-	-	-	-	-	-
CC1=NN(c2ccc(C)c(C)c2)C(=O)/C1=C\C=C\c1ccc([N+](=O)[O-])o1	88	95	-	-	84	86
O=C(c1ccc(-c2nnc(-c3ccccc3)o2)cc1)N1CCCCCC1	-	-	-	-	-	57
Cc1cc(N2CCN(C)CC2)ccc1NC(=O)c1cccc(S(=O)(=O)N2CCc3ccccc3C2)c1	109	-	-	-	-	-
CCN(CC)CC(=O)Nc1ccc(-c2nc3cc(NC(=O)CN(CC)CC)ccc3o2)cc1	-	-	-	-	-	-
COc1ccc(/C=C2\CCc3ccccc3C2=O)cc1O	-	-	-	-	-	73.5
COc1cc(Nc2ccccn2)cc(C(=O)Nc2cccc(C(F)(F)F)c2)c1	81!	-	-	-	-	50!
COc1ccc(N2CCN(C(=O)C3CCCN(S(=O)(=O)c4ccc(C)cc4)C3)CC2)cc1 (centres undefined)	-	-	-	-	-	-
C/C(=N/NC(=O)CN(c1ccccc1)S(=O)(=O)c1ccccc1)c1ccccc1O	-	-	-	-	-	-
COc1ccccc1/C=N\N=C(\N)c1ccccn1	-	-	-	-	-	-
CCOc1ccc2nc(NC3=NC(c4ccc(OC)cc4)CC(=O)N3)nc(C)c2c1 (centres undefined)	62	-	-	-	?	-
COc1ccc2cc(-c3ccsc3)ncc2c1	-	-	-	-	62	-
O=C(O)CSc1nnc(-c2ccc(Cl)cc2Cl)n1-c1ccc(Cl)cc1	-	-	-	-	-	-
O=C(Cc1ccccc1Cl)NCc1cccnc1	-	-	-	-	-	-
CCC1C/C(=C\c2cccnc2)C(=O)/C(=C/c2cccnc2)C1 (centres undefined)	108.9	-	93.2	59.4	97.1	104.7
N=c1c(C(=O)NC2CCCCC2)cc2c(=O)n3ccccc3nc2n1Cc1ccco1	-	-	-	-	-	85
CC(NC(=O)c1cccc(S(=O)(=O)N2CCc3ccccc32)c1)c1ccco1 (centres undefined)	-	-	-	-	-	-
OC(CNCC1CCCO1)Cn1c2ccc(Cl)cc2c2cc(Cl)ccc21 (centres undefined)	105.9	-	-	-	-	-
Cc1ccc(-c2nn3c(C)nnc3s2)cc1NC(=O)c1ccc(-c2ccc(Cl)cc2Cl)o1	103	-	-	-	100	-
Cc1ccc(Cl)c(OCC(=O)Nc2ccc3c(c2)OCCO3)c1	-	-	-	-	-	-
Cc1ccc(S(=O)(=O)N(C(=O)c2ccncc2)c2ccc(OC(=O)c3ccncc3)cc2)c(C)c1	52	-	-	-	-	50
O=C(Nc1ccc2c(c1)OCCO2)c1ccc(Br)c(S(=O)(=O)N2CCOCC2)c1	-	-	-	61.5	-	82.3
Cc1cc(NC(=O)CSc2nc3c(c(=O)n2CCc2ccccc2)SC(C)C3)no1 (centres undefined)	-	-	77	-	-	-
CC(=O)Nc1cc(Cl)c(N=Cc2ccc(O)cc2O)cc1Cl	-	-	-	-	-	77.3
CC(C)N=C(N)N=C(N)Nc1ccc(Cl)cc1	-	90.8	-	-	-	-
CCC1(C)Cc2ccccc2-c2nc(SCC(N)=O)[nH]c(=O)c21 (centres undefined)	-	-	-	53.2	-	-
CCOC(=O)c1ccc(NC(=O)c2ccc(C)c(S(=O)(=O)N3CCOCC3)c2)cc1	92.8	-	-	73.4	68.8	95.7
